Screens: PubChem, National Center for Advancing Translational Sciences (NCATS)
An excerpt weighted towards active compounds, which were near 3% of everything screened.
p53null 32C tox – selectivity test: cytotoxicity in p53 null cells, permissive temperature | hit rate 0.62% among 55,000 | H1299-neo p53 null cells, ATP luminescence, 24 h, 32C | AID 903 | Potency, µM (highest dose often 46.1 µM), for the others: top-dose activity change, negative = cytotoxicity, usual class: cytotoxic;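 further: 0% = DMSO only and -100% = full killing by 100 µM tamoxifen; nearly all actives have a fitted effect of over 55% in size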
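Cytotoxicity: H1299-neo (no p53), 32C, 24 h treatment. Concentrations up to 46 uM. Readout cellular ATP, luminescence. Normalization to DMSO basal and tamoxifen 100 uM maximal kill.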
p53null 39C kill – kills p53 null cells at the nonpermissive temperature | H1299 p53-null (neo) cells, 39C, ATPlite viability, 24 h | hit rate 0.97% among 55,000 | Potency, µM (series often up to 46.1 µM), for the others: top-dose activity, negative = cell killing, most hits filed as cytotoxic;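 further: 0% = DMSO only and -100% = full killing by 100 µM tamoxifen; nearly all actives have a fitted effect of over 50% in size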
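Following overnight plating at 37C (600 cells/well), H1299-neo or H1299-p53A138V cells are dosed up to 46 uM. Incubation lasts 24 hr at 39C before ATP detection.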
OvCa metastasis – inhibitors of ovarian cancer cell adhesion and invasion in omental model; SKOV3ip1-GFP adhesion/invasion on 3D omental model, fluorescence; Potency, µM (doses to about 45.8 µM), for the others: top-dose activity change, negative = inhibition, actives largely listed as inhibitors; hit rate 0.1% among 46,000; AID 1963576;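 further: plate controls were DMSO wells for no effect and tomatine positive control wells for full effect; nearly all actives have a fitted effect of over 65% in size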
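Primary human omental fibroblast/mesothelial 3D culture pre-formed 48 h. SKOV3ip1-GFP cells added with compounds (0.36-46 umol/L), incubated 2 h RT/16 h 37 C, fixed; GFP cells quantified at 488/509 nm.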
mTORC1 inh – inhibitors of mTORC1 signaling in Tsc2-/- p53-/- MEF cells; AID 493208; Tsc2-/- p53-/- MEF, phospho-rpS6 immunofluorescence/PI, 24 h; hit rate 0.78% among 44,000; Potency, µM (titrated, usually from 38.3 µM), without a hit: at the highest dose activity change, negative = inhibition, most hits filed as inhibitors;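 further: plate controls were DMSO for no effect and rapamycin for full effect; nearly all actives have a fitted effect of over 50% in size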
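Readout is phospho-S6 Alexa 488 signal normalized to PI per well, reported as % active cells with thresholds set from rapamycin (7.5 nM) and DMSO controls. Cells: Tsc2-/-, p53-/- MEFs, 24 hrs compound at 37 C; PI cell number serves as viability.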
PMP22 txn prim – modulates PMP22 transcription in S16 Schwann cells; S16 Pmp22-F2sN Schwann cells, FLuc/NLuc coincidence luminescence, 24 h; Potency, µM (doses to about 57.5 µM), for inactives: top-dose activity change, negative = inhibition, usual class: inhibitors; hit rate 2% among 43,000; AID 1508649; active means clear falling dose curves in both reporters; inconclusive means both reporters move, but less clearly or upward; inactive means either reporter flat; the % is the NLuc reporter signal
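Rat S16 Pmp22-F2sN cells, 500-1,000/well in phenol red-free DMEM + 10% FBS, compound-treated 24 h (37C, 5% CO2). Luminescence: FLuc read, Stop&Glo added, NLuc read.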
S16 viability – cytotoxicity in S16 Pmp22-F2sN Schwann cells; S16 Pmp22-F2sN Schwann cells viability, CellTiter-Glo, 24 h; Potency, µM (titrated, usually from 57.5 µM), inactives show top-dose activity change, negative = cytotoxicity, hits mostly cytotoxic; hit rate 0.48% among 43,000; AID 1508642; further: nearly all actives have a fitted effect of over 65% in size
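S16 Pmp22-F2sN Schwann cells (500-1,000/well) in phenol-red-free DMEM with 10% FBS received 23 nL compound by pin tool for 24 h at 37 °C. Viability was then read as CellTiter-Glo luminescence after 15 min at room temperature.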
Starred values were filed as active, the others as inactive; i = inactive; u = inconclusive; x = no result given. Unless noted, the call rests on the fitted dose curve; in most records, active means well fitted curve in the direction sought with a large enough effect; inconclusive means small, poorly fitted or top-dose-only effect, or another doubt; inactive means no such curve, though single readings can be large; an effect the other way counts as inactive or inconclusive. Unless noted, on the % scale 0 is the no-effect control and ±100 the full control effect; potency means the concentration at half of the fitted maximal effect.

SMILES	p53null 32C tox	p53null 39C kill	OvCa metastasis	mTORC1 inh	PMP22 txn prim	S16 viability
Cc1ccc2nc(-c3ccc(N4CCOCC4)cc3)c(Nc3ccccc3C)n2c1	u	5µM*	-26%	-2%	u	-17%
Cc1ccc(S(=O)(=O)Cc2ccc(C(=O)N3CCN(c4cccc(Cl)c4)CC3)o2)cc1	1%	u	-10%	u	15µM*	-17%
CSc1cccc(Nc2cc(C(=O)NCCc3ccc(Cl)cc3)c3ccccc3n2)c1	-8%	u	i	-8%	u	-25%
Cc1ccc(CSc2nc3cccnc3n2Cc2ccc(C(=O)NCc3cccs3)cc2)cc1	u	16µM*	1%	-7%	-12%	23%
CSc1cccc(NC(=O)c2ccc3c(c2)CCCN3S(C)(=O)=O)c1	13µM*	u	-3%	-3%	u	-25%
Cc1cc(CN2CCN(c3c(Br)cnc4nc(-c5ccc(N6CCN(C)CC6)cc5)[nH]c34)CC2)no1	x	x	3%	x	x	x
COc1ccccc1NC(=O)c1cnc(SCC(=O)N2CCOCC2)n(C)c1=O	-9%	-3%	-14%	-8%	11µM*	18%
Cc1c(Cl)cccc1Nc1nn2c(=O)c3ccc(C(=O)N(C)Cc4ccccc4)cc3nc2s1	-6%	-1%	0%	0%	-25%	1%
CCOCCc1nn2c(=O)cc(COC(=O)c3ccccc3NC(=O)CC(C)C)nc2s1	-10%	-9%	12%	6%	u	-2%
Cc1ccc(-c2nc(Cn3c(SCc4ccc(F)cc4)nc4cccnc43)c(C)o2)cc1	-1%	-14%	-22%	-8%	7.4µM*	-18%
COC(=O)c1ccc(-c2nc3cc(N)ccc3o2)cc1	u	-14%	x	x	x	x
CCOC(=O)c1ccc(NC(=O)c2nc(S(=O)(=O)Cc3ccccc3)ncc2Cl)cc1	-9%	23%	u	u	1.9µM*	5µM*
Cc1ccccc1NC(=O)c1c(NC(=O)C(F)(F)F)sc2c1CCCCC2	u	u	i	7%	12µM*	u
CCC(C)NC(=O)c1ccc2c(c1)nc1n2CCCCC1 (stereo unspecified)	u	5µM*	i	-12%	u	2%
CCc1c(C)sc2c1CCN(Cc1ccccc1F)C2c1ccccc1 (stereo unspecified)	25%	23%	-7%	9%	3.4µM*	8.9µM*
CC(C)OC(=O)C1=CN(C(=O)c2ccc(F)c(F)c2)CC(C)(C)c2c1[nH]c1ccccc21	x	x	-21%	x	x	x
COc1ccc(C(=O)NC(c2ccccc2Cl)c2cc(Cl)c3cccnc3c2O)cc1 (stereo unspecified)	u	10%	-29%	u	u	3.2µM*
O=C1CC(c2ccccc2)Cc2[nH]c(=O)c(-c3nc(-c4ccc(Cl)cc4)cs3)cc21 (stereo unspecified)	33%	-2%	-27%	5.8µM*	0.75µM*	u
CCOc1ccc(S(=O)(=O)NCC(c2ccco2)S(=O)(=O)c2cccs2)cc1 (stereo unspecified)	1%	20%	-1%	1%	u	u
COc1ccc(-c2nn(C)c3sc(C(=O)Nc4cccc(F)c4)cc23)cc1OC	5%	3%	-35%	u	u	14µM*
C[C@H](NC(=O)Cc1cc(F)cc(F)c1)C(=O)N[C@@H]1C(=O)N(C)c2ccccc2-c2ccccc21	x	x	38%	x	x	x
CC(=O)OCC(=O)[C@@]12OC(C)(C)O[C@H]1C[C@H]1[C@@H]3C[C@H](F)C4=CC(=O)C=C[C@]4(C)[C@@]3(F)[C@@H](O)C[C@@]12C	x	x	25%	x	x	x
CCOC(=O)c1cccc(NS(=O)(=O)c2cc(-c3cnc(C4CC4)o3)ccc2C)c1	43%	9%	i	0%	-73%	20µM*
COCCCNC(=O)C1CCN(C(=O)c2cc3sccc3n2Cc2ccc(Cl)cc2)CC1	1%	-5%	-16%	2%	u	u
COc1ccc(S(=O)(=O)NCC(c2ccco2)S(=O)(=O)c2cccs2)cc1F (stereo unspecified)	3%	-27%	7%	-5%	15µM*	13µM*
SMILES	p53null 32C tox	p53null 39C kill	OvCa metastasis	mTORC1 inh	PMP22 txn prim	S16 viability
CCc1ccc(S(=O)(=O)Nc2cccc(-c3ccc(OC)nn3)c2)s1	2%	-1%	9%	-1%	-19%	u
CC(C)(C)[N+]([O-])=Cc1ccc(S(=O)(=O)O)cc1S(=O)(=O)O	x	x	-1%	x	x	x
Cc1ccc(C)c(N2CCN(C(=O)c3ccc(Nc4nc5ccccc5n5nnnc45)cc3)CC2)c1	-5%	-7%	13%	u	-37%	-28%
Cc1cc(S(=O)(=O)Nc2ccc(O)c(Sc3nc4ccccc4s3)c2)ccc1Cl	46%	-4%	-1%	-7%	u	u
CCCC1=Nc2cc(C(=O)NCc3ccccc3)ccc2Sc2ccccc21	18%	13%	u	u	12µM*	u
Cc1ccccc1C(C(=O)NC1CCCC1)N(C(=O)Cn1cnc2ccccc21)c1cccc(F)c1 (stereo unspecified)	x	x	-10%	x	x	x
COc1ccc(N2CCN(C(=O)c3cccc(-n4c(C)nc5cccnc54)c3)CC2)cc1	-7%	3%	-6%	-12%	u	-18%
CC(C)(C)C(=O)Nc1ccc(-c2nc3ccc(NC(=O)C(C)(C)C)cc3[nH]2)cc1	13µM*	4µM*	u	u	-141%	u
CCCCNC(=O)c1c(C)oc2ncn(CC(C)C)c(=O)c12	0%	3%	1%	-20%	11µM*	u
O=C(Nc1noc2ccccc12)c1ccc(F)cc1	13µM*	u	5%	3%	-23%	-1%
Cc1ccc(Cn2c(=O)n(CC3CCC(C(=O)N4CCOCC4)CC3)c(=O)c3sccc32)cc1 (stereo unspecified)	-6%	10%	-9%	3%	9%	4%
Nc1ccn(C2CO[C@H](CO)O2)c(=O)n1 (stereo partly specified)	x	x	12%	x	x	x
Cc1cc(C=c2sc3nc4ccccc4n3c2=O)c(C)n1-c1ccccc1	x	x	-27%	x	x	x
Cc1cc(N2CCN(C)CC2)nc2ccc(NC(=O)c3ccc(C(C)(C)C)cc3)cc12	25µM*	13µM*	u	5.8µM*	u	u
CCCN(CCC)CCNC(=O)c1cc2c(-c3ccc(Cl)cc3)nn(C)c2s1	u	13µM*	i	-13%	u	u
CC(C)C(C)C=CC(C)C1CCC2C3=CC=C4CC(O)CCC4(C)C3CCC21C (stereo unspecified)	x	x	-5%	x	x	x
COc1ccc(CN2CCc3nc(N4CCN(c5ccc(F)cc5)CC4)ncc3C2)c(OC)c1OC	2%	19%	-12%	-2%	13µM*	16µM*
O=C(Nc1nc2ccccc2n1CCOc1ccccc1Cl)c1ccccc1	-12%	-19%	-8%	-4%	u	8%
